Drawing on PubChem BioAssay (Tox21), this text covers Potency and activity change, positive = activation for eight compounds.

The nature of experiment [1]: qHTS assay to identify small molecule antagonists of the constitutive androstane receptor (CAR) signaling pathway - cell viability counter screen (AID 1224837). Note: nearly all actives have a fitted effect of over 45% in size. In short, it runs like this:
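HepG2 cells stably carrying hCAR and CYP2B6-2.2kb reporter, stimulated with 50 nM CITCO and compounds at 15 concentrations for 23 h at 37 C. Viability measured by CellTiter-Fluor fluorescence.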
For orientation: qHTS replaces the single test concentration by a dilution series.

For experiment [2], the target named is Nuclear receptor subfamily 1 group I member 3 (Homo sapiens) (UniProt Q14994). The experiment in a line: qHTS assay to identify small molecule antagonists of the constitutive androstane receptor (CAR) signaling pathway (AID 1224838). Note: nearly all actives have a fitted effect of over 40% in size. In short, it runs like this: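 HepG2 cells stably carrying hCAR and a CYP2B6-2.2kb luciferase reporter, seeded 4 hrs before compound (15 concentrations). Stimulated with 50 nM CITCO for 24 hr at 37 C. ONE-Glo luminescence read after 30 min at room temperature.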

For experiment [3] the target is unchanged. The experiment in a line: qHTS assay to identify small molecule agonists of the constitutive androstane receptor (CAR) signaling pathway (AID 1224839). Note: nearly all actives have a fitted effect of over 15% in size. The method in brief: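 HepG2 cells stably co-transfected with hCAR and a CYP2B6-2.2kb luciferase reporter; compounds at 15 concentrations with 0.75 uM PK11195 present. After 24 hr at 37 C, luciferase read by ONE-Glo luminescence.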

A short description of experiment [4]: qHTS assay to identify small molecule antagonists of the estrogen related receptor signaling pathway with the pleiotropic PPARgamma coactivator (PGC) from Tox21 10K library - cell viability counter screen (AID 1224840; active = well fitted cell-killing curve with a large enough effect in the repeat runs, not every such curve was filed as active; note: nearly all actives have a fitted effect of over 40% in size). The method in brief: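 PGC/ERR cells (2,000/well) plated 6 h, then compound-treated for 17.5 h at 37 C. Viability measured by CellTiter-Fluor fluorescence after 30 min at 37 C, multiplexed with the pathway assay.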

The target in experiment [5] is Thyrotropin receptor (Homo sapiens) (UniProt P16473). The experiment in a line: qHTS assay to identify small molecule agonists of the thyroid stimulating hormone receptor (TSHR) signaling pathway (AID 1224843; calls by dose curve; note: nearly all actives have a fitted effect of over 45% in size). In short, it runs like this:
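Steps: seed 800 TSHR-HEK293 cells per well; add test compound and hold 30 min at ambient temperature; dispense cAMP-d2 then anti-cAMP cryptate; incubate 1 h at ambient; measure fluorescence intensity.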

Experiment [6] is described as follows: qHTS assay to identify small molecule agonists of the hypoxia (HIF-1) signaling pathway - cell viability counter screen (AID 1224844; calls by dose curve; note: nearly all actives have a fitted effect of over 50% in size). The method in brief:
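HRE-bla ME-180 cells, 2,000/well in 0.5% dialyzed FBS medium, treated 17 h at 37C with compounds. Viability read in the same wells as the bla reporter, by CellTiter-Glo luminescence after 30 min at room temperature.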

The nature of experiment [7]: qHTS assay to identify small molecule agonists of H2AX (AID 1224845; active = well fitted activation curve with a large enough effect in the signal ratio in the repeat runs, not every such curve was filed as active; the % refers to the signal ratio; note: potency is the fitted concentration of half-maximal effect). The method in brief:
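Wild-type CHO-K1 cells, plated overnight, exposed 3hr at 37C to 15 concentrations (0.76% DMSO final). Lysed, then HTRF anti-pH2AX (S139) cryptate and anti-H2AX-d2 antibodies, 24 hr room temperature; 665/620 nm emission read.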

Experiment [8] is described as follows: qHTS assay to identify small molecule agonists of the hypoxia (HIF-1) signaling pathway (AID 1224846; active = well fitted activation curve with a large enough effect in the signal ratio in the repeat runs, not every such curve was filed as active; the % refers to the signal ratio). In short, it runs like this:
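HRE-bla ME-180 beta-lactamase reporter cells in medium with 0.5% dialyzed FBS, pre-incubated 5 h then exposed to compounds 17 h at 37C, 5% CO2; reporter induction read with CCF4-AM FRET substrate.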

Experiment [9] can be described thus: qHTS assay to identify small molecule agonists of H2AX - cell viability counter screen (AID 1224847; calls by dose curve; note: top concentration of the series differs between compounds; nearly all actives have a fitted effect of over 30% in size). The method in brief:
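CHO-K1 cells plated overnight at 37C, then exposed 3 h at 37C to compounds at 15 concentrations (0.76% DMSO final). Viability by CellTiter-Glo luminescence after 30 min at room temperature.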

A short description of experiment [10]: qHTS RealTime-Glo MT Cell Viability Assay in HepG2 cells - 24 hour (AID 1224867). Note: nearly all actives have a fitted effect of over 50% in size. In short, it runs like this: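 Tox21 10K library screened in qHTS format on HepG2 cells carrying RealTime-Glo reagents. Compounds were added after a 5 h preincubation, and the luminescent signal from continuous culture was measured repeatedly during 40 h treatment.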
Experiment [11] is described as follows: qHTS RealTime-Glo MT Cell Viability Assay in HEK293 cells - 32 hour (AID 1224868). Note: nearly all actives have a fitted effect of over 50% in size. Note: potency is the fitted concentration of half-maximal effect. The method in brief:
(§1)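 Luminescence generated by NanoLuc from substrate produced by living HEK293 cells served as the viability signal. Each value reflects the reading at its stated time point during continuous 40 h compound exposure at 37 C.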

Experiment [12] is described as follows: A CellTox Green Cytotoxicity Assay to monitor cytotoxicity in HEK293 cells - 0 hour (AID 1224869). Note: nearly all actives have a fitted effect of over 50% in size. In short, it runs like this:
(§2)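 HEK293 cells, 600/well, were preincubated 5 hours and then exposed to compounds at 37 C for up to 40 hours. A cell-impermeant cyanine dye staining dead-cell DNA was read by fluorescence at 0, 8, 16, 24, 32 and 40 h time points.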

Experiment [13] can be described thus: qHTS RealTime-Glo MT Cell Viability Assay in HepG2 cells - 40 hour (AID 1224870). Note: nearly all actives have a fitted effect of over 50% in size. In short, it runs like this: (§3)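 HepG2 cells (600/well) mixed with RealTime-Glo MT reagent, settled 5 h at 37 C/5% CO2 before compound addition. Nonlytic NanoLuc luminescence from viable-cell prosubstrate reduction read repeatedly during 40 h treatment at 37 C.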
The nature of experiment [14]: A CellTox Green Cytotoxicity Assay to monitor cytotoxicity in HEK293 cells - 40 hour (AID 1224871). Note: nearly all actives have a fitted effect of over 45% in size. Note: potency is the fitted concentration of half-maximal effect. The method in brief: as §2
Experiment [15] can be described thus: qHTS RealTime-Glo MT Cell Viability Assay in HEK293 cells - 16 hour (AID 1224872). Note: nearly all actives have a fitted effect of over 50% in size. Note: potency is the fitted concentration of half-maximal effect. The method in brief:
as §1

Experiment [16] is described as follows: qHTS RealTime-Glo MT Cell Viability Assay in HepG2 cells - 8 hour (AID 1224873). Note: nearly all actives have a fitted effect of over 55% in size. The method in brief: as §3
Experiment [17] is described as follows: qHTS assay to identify small molecule antagonists of the estrogen related receptor (ERR) signaling pathway from Tox21 library (AID 1224848). Note: nearly all actives have a fitted effect of over 50% in size. Note: potency is the fitted concentration of half-maximal effect. The method in brief: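 Luminescent reporter read-out (ONE-Glo) from NTP's ERR cell line after 18 h treatment at 37 C with DMSO-dissolved Tox21 compounds; cells pre-plated 6 h beforehand at 2,000 per well.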
The nature of experiment [18]: qHTS assay to identify small molecule agonists of the estrogen related receptor (ERR) signaling pathway from Tox21 library (AID 1224849; calls by dose curve; note: nearly all actives have a fitted effect of over 15% in size). The note with it: ERR reporter cell line, ONE-Glo luciferase, 18 h; at 92.4 µM (top of the series) unless noted. The method in brief:
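ERR reporter cells (NTP line) pre-incubated 6 hours at 37 C, then exposed to compounds for 18 hours at 37 C. ONE-Glo luciferase luminescence was read after 30 minutes at room temperature.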

A number with no mark means an inactive call. Records with an inconclusive call do not appear. Active and inactive are the calls of the source. Unless noted, calls come from the whole dose curve; as a rule, active = well fitted curve in the direction sought with a large enough effect in the repeat runs; inconclusive = weak or mixed curves; inactive = no such curve, though single readings can be large; an effect the other way counts as inactive or inconclusive.
% is set by controls: 0 for no effect and ±100 for the full control effect.

Thyrotropin receptor (Homo sapiens), sequence (P16473 whole entry, looked up): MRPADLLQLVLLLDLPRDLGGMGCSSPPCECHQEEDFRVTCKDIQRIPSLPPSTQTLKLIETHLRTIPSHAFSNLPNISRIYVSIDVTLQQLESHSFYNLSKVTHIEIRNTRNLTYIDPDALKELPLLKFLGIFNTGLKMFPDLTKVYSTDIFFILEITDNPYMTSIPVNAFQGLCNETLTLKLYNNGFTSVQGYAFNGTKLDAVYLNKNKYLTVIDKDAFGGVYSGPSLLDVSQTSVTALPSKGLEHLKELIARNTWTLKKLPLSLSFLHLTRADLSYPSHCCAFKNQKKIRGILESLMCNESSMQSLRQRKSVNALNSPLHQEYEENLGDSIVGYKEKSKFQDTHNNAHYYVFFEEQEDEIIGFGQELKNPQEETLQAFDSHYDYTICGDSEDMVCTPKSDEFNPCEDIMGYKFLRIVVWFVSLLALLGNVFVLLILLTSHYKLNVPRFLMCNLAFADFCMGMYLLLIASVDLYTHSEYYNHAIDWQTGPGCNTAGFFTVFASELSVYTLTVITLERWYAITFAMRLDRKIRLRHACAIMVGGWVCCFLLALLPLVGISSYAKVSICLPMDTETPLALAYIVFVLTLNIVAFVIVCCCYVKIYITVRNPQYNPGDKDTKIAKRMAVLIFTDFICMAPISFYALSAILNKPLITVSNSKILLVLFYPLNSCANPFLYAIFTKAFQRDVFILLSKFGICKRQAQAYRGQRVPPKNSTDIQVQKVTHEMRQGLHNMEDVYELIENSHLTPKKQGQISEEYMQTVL
Nuclear receptor subfamily 1 group I member 3 (Homo sapiens), sequence (Q14994 whole entry, looked up): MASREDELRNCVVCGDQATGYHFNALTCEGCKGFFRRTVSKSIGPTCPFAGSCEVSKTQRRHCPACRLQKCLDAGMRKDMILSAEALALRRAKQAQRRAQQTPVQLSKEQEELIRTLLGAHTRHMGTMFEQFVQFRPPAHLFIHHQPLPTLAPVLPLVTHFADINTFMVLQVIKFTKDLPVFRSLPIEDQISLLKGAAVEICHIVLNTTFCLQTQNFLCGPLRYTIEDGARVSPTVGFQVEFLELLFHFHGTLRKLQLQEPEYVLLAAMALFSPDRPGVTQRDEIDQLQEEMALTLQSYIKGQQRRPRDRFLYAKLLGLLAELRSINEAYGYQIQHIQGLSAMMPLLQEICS

Consider `CCOC(=O)OC(=O)OCC`, for which the Potency entry in experiment [1], in [2], in experiment [3], in experiment [4], in experiment [5] and in [6] was “inactive” in each case. For the same compound, the Potency entry in experiment [7], in [8], in [9], in experiment [10], in [11] and in experiment [12] was “inactive” throughout. Further, the Potency result in [13], in experiment [14], in [15] and in experiment [16] was “inactive” throughout.

Regarding `CC/C=C(\C)C=O`, the Potency entry in experiment [1], in experiment [2], in [3], in experiment [4], in [5] and in experiment [6] was “inactive” throughout. The Potency result in experiment [7], in experiment [8], in [17], in experiment [10], in experiment [11] and in [12] was “inactive” each time. For the same compound, the Potency entry in [13], in [14], in experiment [15] and in experiment [16] was “inactive” throughout. The activity change, positive = activation in experiment [18] is 5.99%.

On to `C=CCc1cc(S(=O)(=O)c2ccc(O)c(CC=C)c2)ccc1O`, for which the Potency result in experiment [1], in experiment [2], in experiment [3], in experiment [4], in [5] and in experiment [6] was “inactive” each time. Further, the Potency result in experiment [7], in [12] and in experiment [14] was “inactive” in each case. For the same compound, the figures for the Potency in [17], in experiment [11] and in experiment [15] were 61.1 µM (active), 27.5 µM (active) and 27.5 µM (active), respectively. Also, in experiment [18], the activity change, positive = activation was -45.3%.

Turning to `CSc1nnc(C(C)(C)C)c(=O)[nH]1`, the Potency result in [1], in experiment [2], in [3], in [4], in experiment [6] and in experiment [7] was “inactive” each time. In addition, the Potency entry in [8], in experiment [10], in experiment [11], in [12], in experiment [13] and in experiment [14] was “inactive” throughout. In addition, the Potency result in [15] was “inactive”.

For the compound `CCc1cccc(C)c1N(C(=O)C(=O)O)C(C)COC` (stereo not drawn), the Potency entry in experiment [1], in experiment [2], in experiment [3], in experiment [4], in experiment [5] and in experiment [6] was “inactive” throughout. For the same compound, the Potency entry in experiment [7], in experiment [8], in experiment [9], in experiment [10], in experiment [11] and in [12] was “inactive” each time. Also, the Potency result in experiment [13], in experiment [14], in [15] and in experiment [16] was “inactive” in each case.

`O=C(Cl)c1ccc(Cl)cc1Cl`: the Potency result in experiment [1], in [2], in experiment [3], in experiment [4], in [6] and in [8] was “inactive” each time. For the same compound, the Potency entry in [9], in experiment [12] and in [16] was “inactive” throughout. Further, the Potency was 101 µM (active) in experiment [7] and 49 µM (active) in experiment [14].

Take `CCCCCCCCCCCC(=O)Cl`: the Potency result in [1], in [2], in experiment [3], in experiment [4], in experiment [5] and in experiment [7] was “inactive” each time. The Potency entry in experiment [8], in experiment [9], in experiment [10], in [11], in experiment [13] and in experiment [15] was “inactive” throughout. The Potency result in experiment [16] was “inactive”.

Turning to `CC(CC(C)(C)C)CC(C)(C)CC(C)(C)C` (stereo not drawn), the Potency result in [1], in [2], in experiment [3], in experiment [4], in experiment [5] and in [6] was “inactive” in each case. Besides, the Potency result in experiment [7], in experiment [8], in [10], in experiment [11], in experiment [12] and in experiment [14] was “inactive” in each case. The Potency result in [15] and in experiment [16] was “inactive” each time.
